Screens from PubChem BioAssay.
DAX1 inh-1: inhibits human nuclear receptor DAX1. P51843. HEK293 Gal4-DAX1 luciferase reporter, luminescence. inhibition, % at 6.75 µM. 0.99% of 340,000 active;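 active = inhibition above the mean over all tested compounds plus 3 SD, cut at about 4.2% in these data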;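 also: 0% = DAX1-transfected cells with DMSO and 100% = empty-vector control cells with DMSO; inhibition shows as a rise in luminescence from relieved DAX1 repression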
Target sequence (P51843 207-470 limits assumed): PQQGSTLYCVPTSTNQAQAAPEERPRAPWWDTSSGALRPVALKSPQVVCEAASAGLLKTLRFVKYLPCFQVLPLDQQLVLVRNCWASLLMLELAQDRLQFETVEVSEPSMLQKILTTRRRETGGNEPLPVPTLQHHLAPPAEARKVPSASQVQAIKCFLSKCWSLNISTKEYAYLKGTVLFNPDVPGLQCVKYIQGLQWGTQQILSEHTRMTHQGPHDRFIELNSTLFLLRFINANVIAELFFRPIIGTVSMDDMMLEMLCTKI
hcDAF-12 act: activators of H. contortus DAF-12 nuclear receptor; HEK293 hcDAF-12 lit1-tk-luc reporter, luminescence; 0% DMSO, 100% Δ7-dafachronic acid; activation, % at 6.8 µM; 1.4% of 370,000 active;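 active = activation above the mean of all tested compounds plus 3 SD, cut at about 5.5% in these data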;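 also: 100% = response to 3 µM Δ7-dafachronic acid high control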
ssDAF12 agonist: activates DAF-12 receptor from parasite S. stercoralis; HEK293 ssDAF-12/GRIP1 lit1-tk-luc reporter, luminescence; % of 3 µM dafachronic acid response; activation, % at 6.8 µM; 1% of 370,000 active; AID 652126;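 active = activation above the mean over all tested compounds plus 3 SD, cut at about 0.9% in these data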;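 also: 0% = DMSO-only wells and 100% = 3 µM delta7-dafachronic acid wells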
DAX1 inh-2: blocks DAX1 repression of SF-1 activated StAR promoter; HEK293T StAR-luciferase reporter, SF-1/DAX-1 repression relief; inhibition, % at 6.8 µM; 1.1% of 370,000 active;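 active = inhibition above the mean over all tested compounds plus 3 SD, cut at about 3.6% in these data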;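 also: 0% = DAX-1 cells with DMSO and 100% = cells lacking DAX-1 with DMSO; higher inhibition means more luminescence from relief of DAX-1 repression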
hgDAF-12 ag: agonists of H. glycines DAF-12 nuclear receptor; HEK293 GAL4-hgDAF12 UAS-luciferase reporter, agonist luminescence; normalized to butyrate control; activation, % at 6.8 µM; 1.8% of 370,000 active; AID 687014;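 active = activation above a cutoff set at the mean of all screened compounds plus 3 SD, cut at about 10% in these data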;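 also: 0% = DMSO wells and 100% = sodium butyrate wells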
* marks the source's active call; other numbers are inactive results; . = not tested or not shown; ! = not confirmed by another sample. In the library only some 4.1% were active in any assay of this set; here they are far more common.

SMILES	DAX1 inh-1	hcDAF-12 act	ssDAF12 agonist	DAX1 inh-2	hgDAF-12 ag
O=C(N/N=C/c1ccc(O)c(Br)c1)c1cc2c(ccc3ccccc32)o1	0	2	-1	1	-4
O=C(c1ccccc1)c1ncc(C(F)(F)F)cc1Cl	0	-1	-1	0	2
O=S(=O)(Nc1ccc(C(O)(C(F)(F)F)C(F)(F)F)cc1)c1cccs1	.	1	-1	.	-2
Cc1cc2c(cc1C)NC(=O)CC(c1ccccc1)=N2	3	0	0	3	12*
COc1cccc(CC(=O)NCC2CCN(C(=O)C(=O)c3cccs3)CC2)c1	.	1	-1	0	-2
CC(=O)c1ccc(Nc2ncnc3c2oc2ccccc23)cc1	2	2	1.0*	1	10
CC1(C)CC(=O)C=C(CN2C(=O)c3ccccc3C2=O)C1=O	0	-1	-1	1	3
COc1ccccc1/C=C/C(=O)NC(=S)N1CCN(C)CC1	3	0	-2	3.9*	0
CCOC(=O)[C@@H](C)N(C(=O)OC(C)(C)C)S(=O)(=O)N(Cc1ccccc1)[C@H](C(=O)OC)C(C)C	1	-2	-1	0	0
Cc1ccccc1NC(=O)C(C)N1C(=O)c2ccccc2C1=O (stereo not drawn)	-1	-1	0	0	2
O=C(NC1CCCCC1)c1cc(-c2ccc(F)cc2)on1	0	4	0	0	1
Cc1ccc(NC(=O)Nc2ccc3c(c2)[C@]2(CC(=O)N(CC(C)C)C2c2ccccc2)C(=O)N3C)cc1Cl (stereo partly drawn)	.	-1	-1	-1	-4
CCc1ccc2[nH]c(C(=O)Nc3ccc(C)c(F)c3)cc2c1	0	5.8*	0	0	7
CN(C)CC(CCC(CN(C)C)C(=O)c1ccccc1)C(=O)c1ccccc1 (stereo not drawn)	-9	.	.	.	.
O=C(O)c1ccccc1SC1CC(=O)N(c2ccccc2)C1=O (stereo not drawn)	1	6.0*	-1	0	2
COc1cccc(C(=O)N[C@@H](Cc2cccnc2)C(=O)N2CCC[C@H]2C(=O)NC2CCCC2)c1	.	-1	-1	1	0
Cc1nc(C(=O)NNC(=O)c2ccccc2)c(C(F)(F)F)o1	4.3*	-2	-1	0	0
FC(F)(F)c1ccccc1Cc1c(-c2cccc(Br)c2)nc2c3ccccc3ccn12	.	5.8*	1.4*	1	9
Cc1ccc(-c2nnc(-c3cccs3)o2)cc1	2	8.8*	1.4*	4.4*	11*
Cc1ccccc1NS(=O)(=O)c1nnc(NC(=O)c2ccc(Br)cc2)s1	1	0	-1	0	0
O=C(NCc1ccc(Cl)cc1)c1ccncc1	-1	-1	0	0	1
C[C@@H]1CN([C@H](C)CO)C(=O)c2cc(NC(=O)Nc3ccc(F)cc3)ccc2O[C@H]1CN(C)C(=O)Nc1ccc(C(F)(F)F)cc1	-1	.	.	.	.
COC(=O)c1ccc2nc(-c3ccc(F)cc3)c(Cc3ccsc3)n2c1	.	2	0	3	3
CN(C)S(=O)(=O)c1ccc(C(=O)Nc2ccc3c(c2)CCC3)cc1	0	0	-1	0	1
CC12CC3CC1C(C(=O)O2)C3C(=O)O (stereo not drawn)	0	-2	-1	0	-3
SMILES	DAX1 inh-1	hcDAF-12 act	ssDAF12 agonist	DAX1 inh-2	hgDAF-12 ag
Cc1ccc(N2/C(=N/c3nc(C)cc(C)n3)NC(=O)CC2C(=O)O)cc1 (stereo not drawn)	0	5.8*	0	0	3
Cc1cc(NC(=O)CSc2nc(N)c(NC(=O)c3ccccc3)c(=O)[nH]2)no1	-1	2	-2	1	3
COc1ccc2[nH]cc(C(=O)CN3CCC(C)CC3)c2c1	3	3	1.3*	1	7
CC12CC3(C)CC(C)(C1)CC(C(N)=O)(C2)C3	5.8*	-2	-2	0	3
O=c1c(O[C@H]2O[C@@H](CO)[C@H](O)[C@@H](O)[C@@H]2O)c(-c2ccc(O)cc2)oc2cc(O)cc(O)c12	2	-2	-1	0	4
CC(C(=O)Nc1ccc2c(c1)OCCO2)N(C)Cc1c(F)cccc1Cl (stereo not drawn)	4.5*	-2	0	1	-1
CC(=O)NC(CCS(C)(=O)=O)C(=O)N1CCc2ccccc21 (stereo not drawn)	1	5.6*	1.0*	0	0
CN1CCSc2ccc(C(=O)NCc3ccccc3)cc21	-1	-1	-1	0	5
CCN1CCN(c2ccc(S(=O)(=O)N3CCOCC3)cc2NC(=O)c2ccc(C(F)(F)F)cc2)CC1	5.9*	-1	-1	0	2
O=c1c(-c2nc3ccccc3s2)cccn1Cc1ccccc1	2	1	0	1	12*
CC(=O)c1sc(Nc2cccc(C)c2)nc1C	2	2	-1	1	6
COc1ccc(CC(=O)Nc2sccc2C#N)cc1S(=O)(=O)N1CCOCC1	0	6.0*	0	0	7
COc1ccc(N2CCN(C(=O)CN(C)S(=O)(=O)c3cnc[nH]3)CC2)cc1	7.1*	0	0	-1	-3
CCOC(=O)c1cc(C(=O)Nc2ccccc2F)nn1C	1	5	0	3	13*
O=C(/C=C/c1ccccc1)Nc1ccc(Br)cn1	2	1	1	-1	13*
COc1ccc(-c2nc3c4ccccc4ccn3c2CN2CCCCC2)cc1OC	0	1	-1	-1	2
O=C(Nc1ncc([N+](=O)[O-])s1)c1cccs1	-1	4	0	4.3*!	9
CC(=O)c1sc2nc(-c3cccs3)cc(C(F)(F)F)c2c1N	0	6.3*	0	0	2
Cc1ccc(NC(=O)CSc2ccccc2NC(=O)c2ccccc2)cc1Cl	0	5.6*	0	0	8
Clc1cccc(Cc2c(-c3cccc(Br)c3)nc3c4ccccc4ccn23)c1	.	6.1*	0	1	3
Cc1occc1C(=O)N/N=C/C=C/c1ccc(N(C)C)cc1	1	2	0	3.8*	12*
Cc1cccc(NC(=O)Nc2cnccn2)c1	0	-2	-1	0	-2
Cc1ccc(CN2CCN(/N=C/c3ccccc3)CC2)cc1	7.7*	0	-1	0	-1
Clc1ccc(-c2cnc3cccnn23)cc1	.	3	0	1	8
CCc1cc2c(=O)c(-c3nc4ccccc4[nH]3)coc2c(CN2CCCCC2C)c1O (stereo not drawn)	4.6*	-1	-2	-1	0
CN(C)C1=NCCN1CC1CCCC1	0	3	1.2*	0	1
O=c1oc2ccccc2c(Nc2ccccc2O)c1[N+](=O)[O-]	0	1	-1	0	0
Cc1cccc(C2c3[nH]c4ccccc4c3CCN2C(=O)Cc2n[nH]c(C)n2)n1 (stereo not drawn)	1	3	1.5*	1	4
